The results in this text go back to PubChem BioAssay (Tox21).

Structures are written as SMILES. Inconclusive results are not listed. A call without a number means that no potency is given here. Activity calls are given as the source filed them. Calls follow the shape of the dose curve; as a rule, active = well fitted inhibition curve with a large enough effect in the repeat runs; inconclusive = weak or mixed curves; inactive = no such curve, though single readings can be large or run the other way.
Potency is read from the fitted curve at half-maximal effect.

In this assay the target is Cytochrome P450 2C9 (Homo sapiens) (UniProt P11712). Kind of assay: Cytochrome P450 Family 2 Subfamily C Member 9 (CYP2C9) small molecule antagonists: luciferase reporter qHTS assay (AID 1671198). Also: nearly all actives have a fitted effect of over 50% in size. Conditions: P450-Glo CYP2C9 enzyme assay, luciferin luminescence; series mostly up to 115 µM. An excerpt: U.S. Tox21 Program National Center for Advancing Translational Sciences [NCATS] U.S. Environmental Protection Agency [EPA] National Institutes of Environmental Health Sciences [NIEHS] National Toxicology Program [NTP] U.S. Food and Drug Administration [FDA] Tox21 Assay Overview: Cytochrome P450 (CYP) enzymes are membrane-bound hemeproteins that play a key role in metabolism of drugs and xenobiotics. Evaluation of the effect of chemicals on CYP isozymes is useful to minimize the adverse drug reactions and toxicities in drug development process. Tox21 chemicals were tested for their effect on CYP enzyme activities by using P450-Glo (TM) screening systems (Promega Corporation, Madison, WI). These systems provide a luminescent method containing proluciferin substrates and are converted to luciferin products by CYP isozymes. The luciferin products formed are detected with a luciferin detection reagent, and the amount of light produced is proportional to CYP activity. P450-Glo (TM) CYP2C9 screening system (Catalog. No. V9790) was used to detect the compounds that interfere in CYP2C9 activity.
Sequence of Cytochrome P450 2C9 (Homo sapiens) (P11712 whole entry, looked up): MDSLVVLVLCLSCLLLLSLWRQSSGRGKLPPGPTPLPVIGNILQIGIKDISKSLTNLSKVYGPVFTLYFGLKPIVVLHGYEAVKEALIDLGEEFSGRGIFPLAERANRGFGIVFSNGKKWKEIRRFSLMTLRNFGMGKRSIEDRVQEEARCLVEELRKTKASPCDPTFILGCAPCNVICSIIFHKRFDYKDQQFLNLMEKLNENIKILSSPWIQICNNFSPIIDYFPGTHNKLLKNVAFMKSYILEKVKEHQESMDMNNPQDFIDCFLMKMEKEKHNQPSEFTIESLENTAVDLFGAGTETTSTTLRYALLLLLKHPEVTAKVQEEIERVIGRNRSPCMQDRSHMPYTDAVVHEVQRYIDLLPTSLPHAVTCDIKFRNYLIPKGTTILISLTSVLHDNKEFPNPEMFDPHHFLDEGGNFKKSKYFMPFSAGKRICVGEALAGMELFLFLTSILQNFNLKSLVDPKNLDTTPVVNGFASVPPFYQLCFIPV
Tox21 Assay Protocol Summary: Two ul of enzyme-substrate mix was dispensed into medium binding white/solid 1536-well plates (Greiner Bio-One North America Inc., Monroe, NC) using a BioRaptr Flying Reagent Dispenser (FRD, Beckman Coulter, Brea, CA). […] The assay plates were incubated at room temperature for 10 min. Then 2 ul of NADPH regeneration solution was added to each well of the assay plates using an FRD and incubated at 37C for 1 h. The reaction was stopped by adding 4 ul of detection reagent using an FRD and after 20 min incubation at room temperature the luminescence signal was measured using a ViewLux plate reader (Perkin Elmer, Shelton, CT). Data were expressed as relative luminescence units.
On to `CCCCCCCCCCCCCCCBr`, for which the Potency result is “inactive”.
As for `NC(N)=NN=C(/C=C/c1ccc([N+](=O)[O-])o1)/C=C/c1ccc([N+](=O)[O-])o1`, the figure is 24.5 µM (active).
As for `C=CC(=O)OCCOC(=O)CCC(=O)O`, the entry is “inactive”; as for `Cc1ccc2c(ccc3ccccc32)c1`, 35.7 µM (active).
In the case of `CCCCCCc1ccc(N)cc1`, the Potency is 17.8 µM (active).
The result for `CCCCCCCCCCCCC(=O)O` reads “inactive”; that for `C#CCOC(=O)[C@@H](C)Oc1ccc(Oc2ncc(Cl)cc2F)cc1`, 31.6 µM (active); that for `N#CCc1cccc(C(F)(F)F)c1`, “inactive”.
For the compound `NCc1ccccc1`, the Potency entry was “inactive”.
In the case of `CCCCCOC(=O)c1ccc(O)cc1`, the Potency was 36 µM (active).
In the case of `CC(C)(C)C(=O)OCOP(=O)(COCCn1cnc2c(N)ncnc21)OCOC(=O)C(C)(C)C`, the Potency result is “inactive”.
`N#Cc1c(F)cccc1F`: the Potency result was “inactive”.
The result for `CC(C(=O)O)c1ccc(C(=O)c2ccccc2)s1` (stereo not given) reads 17.4 µM (active).
Regarding `CCCCC(CC)COCCCN` (stereo not given), the Potency was 35.2 µM (active).
The result for `CC(=O)CC(=O)c1ccccc1` reads 35.8 µM (active); that for `N[C@H]1C(O)O[C@H](CO)[C@H](O)[C@@H]1O` (stereo not given in full), “inactive”.
The result for `COc1ccc([C@@H]2Sc3ccccc3N(CCN(C)C)C(=O)[C@@H]2OC(C)=O)cc1` reads “inactive”.
For the compound `CCCCOCCOCCOCCOCCO`, the Potency entry was “inactive”.
The result for `CCCCCCCC/C=C\CCCCCCCC(N)=O` reads “inactive”; that for `O=C1[C@H](CC[C@H](O)c2ccc(F)cc2)[C@@H](c2ccc(O)cc2)N1c1ccc(F)cc1`, 8.71 µM (active); that for `O=[N+]([O-])c1cccc(Cl)c1Cl`, “inactive”.
For `Cc1nc2ccccc2n1Cc1ccc(Cl)cc1`, the Potency is 13.8 µM (active).
As for `Cc1ncsc1CCO`, the entry is “inactive”.
Turning to `C=CC(C)(CCC=C(C)C)OC(=O)c1ccccc1` (stereo not given), the Potency is 17.8 µM (active).
The result for `CN1CCC(=C2c3ccccc3CCc3sccc32)CC1` reads “inactive”; that for `C=C(C)C(=O)OCCOc1ccccc1`, 35.6 µM (active); that for `CCCCCCCCCCCCCCCC(=O)OC/C=C(C)/C=C/C=C(C)/C=C/C1=C(C)CCCC1(C)C`, 35.6 µM (active).
As for `CNS(=O)(=O)Cc1ccc2[nH]cc(CCN(C)C)c2c1`, the entry is “inactive”; as for `CCC(C)N(C)C(=O)c1cc2ccccc2c(-c2ccccc2Cl)n1` (stereo not given), 20.5 µM (active); as for `CCN1CCC[C@H]1CNC(=O)c1c(OC)ccc(Br)c1OC`, “inactive”.
The result for `CC1=CCC(C(C)C)C=C1` (stereo not given) reads 50.2 µM (active); that for `Cc1cc(O)ccc1N`, 20.1 µM (active); that for `CCCCCC(CO)CCC` (stereo not given), “inactive”.
Take `Nc1nc(CC(=O)O)cs1`: the Potency result was “inactive”.
The result for `Cc1ccc(C(=O)C(C)CN2CCCCC2)cc1` (stereo not given) reads “inactive”; that for `CCOC(=O)[C@H](CCc1ccccc1)N[C@H]1CCc2ccccc2N(CC(=O)O)C1=O`, 8.71 µM (active).
As for `Nc1nc(N)c2nc(CNc3ccc(C(=O)N[C@@H](CCC(=O)O)C(=O)O)cc3)cnc2n1`, the entry is “inactive”.
The result for `N=C(N=C(N)N)N1CCOCC1` reads “inactive”; that for `CC(Cc1cccc(C(F)(F)F)c1)NCCOC(=O)c1ccccc1` (stereo not given), 27.5 µM (active).
Regarding `CC1CCc2cc(F)cc3c(=O)c(C(=O)O)cn1c23` (stereo not given), the Potency entry is “inactive”.
